Data reported in the supplement of paper PMC13380429.

Key:
[1] = system: Vero E6 infected with SARS-CoV-2; assay: morphology score (similarity to uninfected cells); higher = more like uninfected cells; details: 24 h
[2] = system: Vero E6 infected with SARS-CoV-2; assay: SARS-CoV-2 infection rate relative to infected DMSO; higher = more infection, active = 60 or less; details: 24 h

Compound: Oc1nc(-c2ccc(C(F)(F)F)cc2)nc2c1CSCC2 (0.833333 µM)
- morphology score [1]: 0.149
- SARS-CoV-2 infection rate [2]: 94% (inactive)

Compound: CC(C)NCC(O)COc1cccc2[nH]c3ccccc3c12 (stereo unspecified) [carazolol] (10 µM)
- morphology score [1]: -0.011
- SARS-CoV-2 infection rate [2]: 91.5% (inactive)

Compound: CCCCn1c(=O)c2[nH]c(C34CC5CC(CC3C5)C4)nc2n(CCCO)c1=O (10 µM)
- morphology score [1]: -0.0475
- SARS-CoV-2 infection rate [2]: 100% (inactive)
